In the library only some 0.86% were active in any assay of this set; here they are far more common.
CDC25B CDK2 inh = human CDC25B-CDK2/CyclinA binding inhibition; P30305+P24941; HTRF CDC25B-CDK2/CyclinA binding, anti-His/anti-Flag; stronger effect = higher value; z-score (no concentration beside the values); hit rate 0.72% among 94,000; in the data active means z-score above about 3.2
HIV TAR-Tat = HIV-1 TAR-Tat binding disruption | z-score (no concentration beside the values) | hit rate 0.6% among 100,000 | HIV-1 TAR RNA, Tat peptide displacement FRET; stronger effect = higher value; active means z-score of 3 or more in at least 2 runs
A number is an active result; - = inactive; . = not tested or not shown.

SMILES	CDC25B CDK2 inh	HIV TAR-Tat
Cc1ccc(NS(=O)(=O)c2cc3[nH]c4c(c3cc2C)C(=O)CCC4)cc1	.	-
COc1cc2nc(Nc3ccc(F)cc3)nc(N)c2cc1OC	12.8	-
O=C1C=CC(=C(c2ccc(O)cc2)c2ccc(O)cc2)C=C1	.	-
COc1cccc(C2CC(=O)N3CN(C4CCCC4)CSC3=C2C#N)c1 (configuration not stated)	5.72	-
COc1ccc(-c2coc3cc(OCc4ccc(Br)cc4)cc(O)c3c2=O)cc1OC	-	-
CCSc1nn2c(=O)cc(COc3cc(C)ccc3C)nc2s1	-	7.7
CN(C(=O)Cc1c(C(=O)O)[nH]c2ccc(Cl)cc12)c1cccc(Cl)c1	-	.
N#CC1=C2SCN(Cc3cccnc3)CN2C(=O)CC1c1ccc(F)cc1 (configuration not stated)	-	-
NC(N)=NS(=O)(=O)c1ccc(N/C=C\C(=O)c2ccc3ccccc3c2)cc1	17.6	.
CC1(C(=O)NC2CCCCC2)Cn2c(cc3occc32)C(=O)N1CCN1CCOCC1 (configuration not stated)	.	4
CC1CCN(CCCNC(=O)c2cccn3c(=O)c4c5c(sc4nc23)CCCC5)CC1	.	-
O=C1C(=O)N(Cc2ccccc2)c2ccccc21	-	-
CC(C)CNC(=O)CCC(=O)N1c2ccccc2NC2=C(C(=O)CCC2)C1c1ccco1 (configuration not stated)	.	-
COc1cccc2c1Oc1nc(-c3cc(Br)ccc3O)[nH]c(=O)c1C2	-	17.7
COc1ccc(NC(=O)Nc2nnc(CC(=O)Nc3ccc(C)cc3)s2)cc1	5.53	.
O=C(/C=C/c1ccccc1)Nc1ccc2c(c1)C(=O)c1ccccc1C2=O	-	.
O=C(C1CCN(c2nc3cccnc3s2)CC1)N1CCN(c2ccc(F)cc2)CC1	.	-
Cc1ccc(-c2cc3c4c(C)n(C)c(C)c4c(C)nn3c2)o1	15.8	35.6
Cc1c2c(=O)n(-c3nc4ccccc4s3)nc-2cc(O)n1CCc1c[nH]c2ccccc12	-	9.19
CC1CCC(NC(=O)C2(C)Cn3c(cc4occc43)C(=O)N2CCN(C)C)CC1 (configuration not stated)	.	-
CS(=O)(=O)Nc1nc2ccc(NC(=O)Cc3cccs3)cc2s1	.	16.1
CSc1nn(CC(=O)Nc2ccc(F)cc2)c(N)c1S(=O)(=O)c1ccccc1	.	-
CC(C(=O)N1CCN(c2cccc(Cl)c2)CC1)n1sc2ccccc2c1=O (configuration not stated)	-	-
CCOC(=O)c1n[nH]c2c1CCCC2	.	-
CC1(C)NC(=O)N(CC(O)COc2ccccc2Br)C1=O (configuration not stated)	-	.
SMILES	CDC25B CDK2 inh	HIV TAR-Tat
C=CCNC(=O)c1c(NC(=O)c2cccs2)sc2c1CCC(C(C)(C)C)C2 (configuration not stated)	-	.
CCOC(=O)C1CCN(c2ccc([N+](=O)[O-])s2)CC1	.	3.5
CN(C)N=Nc1cccc(/C=C/C(=O)O)c1	-	.
CC12CN3CC(c4ccccc4)(CN(C1)C3c1ccccc1O)C2=O (configuration not stated)	-	-
O=C1CCSc2c1cccc2C(=O)N1CCOCC1	.	-
COc1ccc(N2CCN(c3ncnc4c3cnn4-c3cccc(Cl)c3)CC2)cc1	.	-
COc1ccc(NC(=O)COCc2cc(-c3cccs3)on2)cc1OC	.	-
Cc1ccc(-c2csc(Nc3ccc(S(N)(=O)=O)cc3)n2)cc1	-	-
CSc1ccc(NC(=O)NCCCN2CCc3ccccc3C2)cc1	-	-
Cc1nc(-c2ccccc2)sc1C(=O)Nc1sc(C)c(C)c1C#N	-	-
COc1ccc(N2CSC3=C(C#N)C(c4c(F)cccc4Cl)CC(=O)N3C2)c(OC)c1 (configuration not stated)	-	-
c1ccc(-c2noc(-c3cccc4ccccc34)n2)nc1	12	-
O=C(Nc1ccc2c(c1)OCO2)c1ccc(Cn2nc(N3CCN(c4ccccc4)CC3)ccc2=O)o1	.	17.1
Cc1nn(C(C)C(=O)NCCc2c[nH]c3ccccc23)c(=O)c2c1sc1ccccc12 (configuration not stated)	-	-
CCCn1cc(S(=O)(=O)c2ccc(F)cc2)c(=O)c2cc(Cl)ccc21	-	-
O=C(O)CN1C(=O)/C(=C\c2ccc(-c3cccc4c3C(=O)c3ccccc3C4=O)o2)SC1=S	10.3	.
CCN(CCNS(=O)(=O)c1cc(-c2cc(C)no2)ccc1C)c1cccc(C)c1	.	-
O=C(C1CC(c2ccc(F)cc2)=NO1)N1CCN(C(c2ccccc2)c2ccccc2)CC1 (configuration not stated)	-	-
COc1ccc(-c2nnc3c4cc5c(cc4n(Cc4ccccc4F)cc2-3)OCCO5)cc1OC	7.32	-
COCCOC(=O)C1=C(C)NC2=C(C(=O)C(C(=O)OC)C(C)C2)C1c1cccc(F)c1 (configuration not stated)	-	-
O=C1c2ccccc2C(Nc2cccnc2)N1c1cccnc1 (configuration not stated)	-	-
CCC(C)NC(=O)C(=O)Nc1c2c(nn1-c1ccc(F)cc1)CSC2 (configuration not stated)	.	-
CC(C)CCNC(=O)c1c[nH]c2ccc(S(=O)(=O)N3CC(C)CC(C)C3)cc2c1=O (configuration not stated)	-	.
Cc1nc2c(F)c(F)c(F)c(F)c2[nH]1	-	.
Cc1nc(Nc2ncc3c(n2)CC(c2ccco2)CC3=O)nc2ccccc12 (configuration not stated)	-	-
